Compound activity (PubChem)
G9a inh = inhibitors of human histone lysine methyltransferase G9a; Q96KQ7; G9a H3K9 monomethylation, AlphaScreen, 2 h; Potency, µM (highest dose often 102 µM), for the others: top-dose activity, negative = inhibition, most hits filed as inhibitors; 350,000 compounds, 8.8% hits; AID 504332; also: % is scaled to controls: 0 for no effect and ±100 for the full control effect; nearly all actives have a fitted effect of over 75% in size
Target sequence (Q96KQ7 913-1193 limits assumed): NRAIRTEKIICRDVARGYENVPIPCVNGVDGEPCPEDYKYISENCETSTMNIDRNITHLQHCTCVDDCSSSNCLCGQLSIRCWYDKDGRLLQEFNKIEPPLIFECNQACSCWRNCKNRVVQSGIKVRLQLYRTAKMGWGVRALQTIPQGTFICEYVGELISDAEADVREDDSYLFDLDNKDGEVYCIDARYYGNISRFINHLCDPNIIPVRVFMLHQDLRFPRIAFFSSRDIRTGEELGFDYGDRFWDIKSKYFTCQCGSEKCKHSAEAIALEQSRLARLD
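Enzyme 20 nM + cpd, 15 min RT; add b-H3K9 pep 500 nM / SAM 20 uM; 2 h RT; anti-H3K9me1 Ab 0.5 ug/mL + SA donor / anti-rabbit acceptor beads 20 ug/mL each, 10 min; AlphaScreen read.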
JMJD2A Tudor inh = JMJD2A Tudor domain (human) inhibition; AlphaScreen JMJD2A-Tudor / H3K4me3 peptide binding; Potency, µM (doses to about 114 µM), without a hit: at the top dose activity change, negative = inhibition, actives largely listed as inhibitors; AID 504339; O75164; 390,000 compounds, 4.4% hits; also: % is scaled to controls: 0 for no effect and ±100 for the full control effect; nearly all actives have a fitted effect of over 50% in size
PLK1 PBD block = blocks phosphopeptide binding to human PLK1 polo-box domain; P53350; Plk1 PBD binding of FITC phosphopeptide, fluorescence polarization; 360,000 compounds, 2.8% hits; Potency, µM, for the others: max response, negative = inhibition, actives largely listed as inhibitors; also: series mostly up to about 57 µM; % is scaled to controls: 0 for no effect and ±100 for the full control effect; nearly all actives have a fitted effect of over 65% in size
VDR inhibitor = blocks the human vitamin D receptor; P11473; Potency, µM, without a hit: max response, negative = inhibition, hits mostly inhibitors; VDR-SRC2-3 peptide fluorescence polarization, 2 h; 400,000 compounds, 0.93% hits; also: % is scaled to controls: 0 for no effect and ±100 for the full control effect
Target sequence (P11473 whole entry, looked up): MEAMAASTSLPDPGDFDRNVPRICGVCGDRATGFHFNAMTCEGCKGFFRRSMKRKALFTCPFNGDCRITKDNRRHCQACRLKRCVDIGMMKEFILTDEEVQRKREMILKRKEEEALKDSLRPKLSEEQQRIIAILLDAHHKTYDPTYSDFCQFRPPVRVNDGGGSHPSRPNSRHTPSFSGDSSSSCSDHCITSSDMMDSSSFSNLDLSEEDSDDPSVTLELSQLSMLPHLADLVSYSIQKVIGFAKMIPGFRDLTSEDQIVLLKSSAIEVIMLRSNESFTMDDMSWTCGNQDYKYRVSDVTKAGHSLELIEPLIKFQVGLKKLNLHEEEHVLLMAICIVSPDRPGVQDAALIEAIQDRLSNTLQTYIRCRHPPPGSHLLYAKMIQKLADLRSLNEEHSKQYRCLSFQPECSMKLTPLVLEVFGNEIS
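VDR–SRC2-3 interaction, FP format. Cmpds 23 nl via pintool, brief spin, 2 h ambient incubation.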
BAZ2B block = blocks human BAZ2B; Potency, µM (highest dose often 114 µM), without a hit: at the highest dose activity change, negative = inhibition, actives largely listed as inhibitors; AID 504333; 360,000 compounds, 4.4% hits; Q9UIF8; AlphaScreen BAZ2B-H3K14Ac peptide displacement; also: % is scaled to controls: 0 for no effect and ±100 for the full control effect; nearly all actives have a fitted effect of over 60% in size
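Protein-peptide AlphaScreen: BAZ2B 50 nM, b-H3K14Ac 50 nM, 1x PBS pH 7.4 + 0.01% Tween-20. Preincubation 30 min RT; cpd 30 min RT (top 110 uM); beads 20 min RT, light-protected.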
HP1b chromo inh = blocks HP1-beta chromodomain binding to methylated histone tails; 390,000 compounds, 0.56% hits; AID 540317; Potency, µM (doses to about 114 µM), without a hit: at the top dose activity change, negative = inhibition, usual class: inhibitors; AlphaScreen HP1-beta / biotin-H3K9me3 peptide binding; P83916; also: nearly all actives have a fitted effect of over 70% in size
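HP1-beta protein (50 nM final) preincubated 30 min at room temperature with biotinylated H3(1-18)K9me3 peptide (50 nM) in PBS pH 7.4, 0.01% Tween-20, then compound added for 30 min. AlphaScreen streptavidin donor/nickel chelate acceptor beads (10 ug/mL final), 30 min dark, luminescence read.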
* = called active by the depositor; ? = inconclusive; nt = no result given; ! = not active in a repeat; [ ] = another dose, or the depositor's remark. The list is not random: actives were taken first. Their share in the collection is about 11%. Calls follow the shape of the dose curve; as a rule, active = well fitted curve in the direction sought with a large enough effect; inconclusive = small, poorly fitted or top-dose-only effect, or another doubt; inactive = no such curve, though single readings can be large; an effect the other way counts as inactive or inconclusive. Potency is read from the fitted curve at half-maximal effect.

SMILES | G9a inh | JMJD2A Tudor inh | PLK1 PBD block | VDR inhibitor | BAZ2B block | HP1b chromo inh
CC[C@@H](C)C(NC(=O)OC(C)(C)C)c1cn([C@@H](CCC(=O)OC(C)(C)C)C(=O)N2CCN(C(=O)OC(C)(C)C)CC2)nn1 (stereo partly drawn) | 9%[59 µM] | -16% | -2% | -10% | -5% | 28%
CC(=O)N1CCN(C(=S)c2ccc(N(C)C)cc2)CC1 | 7.1µM* | -20% | 21µM* | -13% | -22% | ?
O=c1[nH]c(SCc2ccccc2)nc2c1sc1ccccc12 | 50µM* | -13%[57.1 µM] | ? | -23% | -4% | 56%
CC(C)n1c(N2CCN(C(=O)Nc3ccc(Cl)cc3)CC2)nc2ccccc21 | 6% | -17% | -7% | ? | 2% | 28%
CCOC(=O)NC(=O)CSc1nc(-c2ccc(C)c(C)c2)cn1-c1ccccc1 | 7.9µM* | ? | -6% | -12% | 35µM* | ?
COc1ccc2nc(SCC(=O)c3c(N)n(C4CC4)c(=O)[nH]c3=O)[nH]c2c1 | 7.1µM* | -6% | -2% | -9% | 8% | 49%
COc1ccc(-c2nc(C#N)c(N3CCC(C(N)=O)CC3)o2)cc1 | 19%[12.7 µM] | 4%[57.1 µM] | -2% | -10% | 5% | 9%[57 µM]
Cn1c(-c2ccc(C=O)s2)nc2c3ccccc3c3ccccc3c21 | ? | -3% | 27µM* | 1% | 76% | 50%
CCOC(=O)C1=C(O)/C(=C\c2ccc(CNC(=O)C(=O)Nc3ccccc3)o2)N=C1C | ? | ? | -20% | 22% | 56µM* | 1%
CCOC(=O)NC(=O)COC(=O)c1ccc(Sc2ncn[nH]2)c([N+](=O)[O-])c1 | 20µM* | -31% | -8% | -10% | 79µM* | 1%
O=C(c1ccccc1O)N1CCOCC1 | -1%[59 µM] | 2% | 0% | 13% | -2% | 33%
Cc1ccc(C)c(CSc2cn(CC(=O)N3CCCC3)c3ccccc23)c1 | -9%[59 µM] | -30% | nt | 9% | ? | 7%
O=C(N/N=C/c1ccccn1)C(O)c1ccccc1 (stereo not drawn) | 0.71µM* | -25% | -6% | 5% | ? | 21%
COC(=O)C1=C(C)N(c2cccc(OC)c2)C(=O)/C1=C\c1ccco1 | ? | 45µM* | 30µM* | ? | 18µM* | 40µM*
C=CCN(CC=C)S(=O)(=O)c1ccc2nc(NC(=O)C3CCCO3)sc2c1 (stereo not drawn) | 1.3µM* | -25% | -20% | -3% | 8% | 9%
CCN(CC)S(=O)(=O)c1cccc(NC(=O)C(=O)c2c(-c3ccccc3)cc3ccccn23)c1 | -12%[59 µM] | -28% | -8% | -17% | -9% | -1%
CCCCCCCCCCCCCCCC[N+](C)(C)CCl | nt | -4% | -29% | -6% | nt | 31%
O=C1CCC2=C1C(c1ccccc1Cl)N=C(Nc1nc3ccccc3o1)N2 (stereo not drawn) | nt | -23% | nt | nt | nt | nt
COc1ccc(NCc2cc3cc4c(cc3n(CC(=O)Nc3cc(C)ccc3C)c2=O)OCCO4)cc1 | -25%[59 µM] | -8% | nt | 26% | -17% | 33%
COc1ccc(/C=C/C(=O)OCC(=O)N2CC(=O)Nc3ccccc32)cc1S(=O)(=O)N1CCOCC1 | 56µM* | -18% | -4% | 12% | -11% | 40%
CN(C)Cc1cccc(-c2ccccc2)c1O | nt | -1% | -11% | 9% | nt | -15%
O=C(/C(C=Nc1ccc(Br)cc1)=C(/O)c1ccco1)C(F)(F)F | 45µM* | -25% | -5% | -9% | -1% | 38%
O=C1NC(=S)N(C(=O)c2ccc(F)cc2)/C1=C/c1cccnc1 | ? | -16% | -19% | 3% | -24% | 17%
CCN1CCN(c2nc3ccccc3nc2C(C#N)C(=O)OCc2ccccc2)CC1 (stereo not drawn) | 40µM* | ? | -3% | ? | -35% | -6%
COc1ccc2c(c1OC)C(=O)N1c3ccccc3N=C(c3ccc([N+](=O)[O-])cc3)CC21 (stereo not drawn) | ? | ? | 0% | 89µM* | 8% | -7%
SMILES | G9a inh | JMJD2A Tudor inh | PLK1 PBD block | VDR inhibitor | BAZ2B block | HP1b chromo inh
CN1C(=O)C(C)(C)c2cc(S(=O)(=O)N3CCN(c4ccccc4)CC3)ccc21 | nt | -24% | -6% | -25% | 15% | 16%
Cc1cc(C)cc(-n2c(C)cc(/C=N/NC(=O)CSc3ncccn3)c2C)c1 | 79µM* | 79µM* | -8% | -6% | ? | ?
COc1ccc(NC(=O)[C@H]2O[C@@H]3OC(C)(C)O[C@@H]3[C@H]3OC(C)(C)O[C@H]32)c(OC)c1 | -2%[59 µM] | -4% | nt | 21% | 0% | 31%
Cc1cc2c(cc1C)N(C(=O)CCl)CC(=O)N2 | nt | nt | -22% | nt | nt | nt
COc1ccc(NC(=O)Cn2c(CCC(=O)O)ccc2-c2ccc(C)cc2)cc1 | ? | -16% | 1% | -1% | ? | 27%
COc1cc(C(=S)N2CCOCC2)ccc1OC(=O)c1cc(OC)c(OC)c(OC)c1 | 14µM* | -32% | ? | ? | -29% | -16%
CCCCOc1ccc(C2=NC(c3cccs3)=Nc3ccc(OC)cc3N2)cc1 | ? | 40µM* | nt | 12% | ? | -23%
c1cnc(N2CCN(Cc3c[nH]c4ccccc34)CC2)nc1 | ? | -22% | -7% | 5% | -8% | 6%
O=C(CSc1nc2ccccc2n1Cc1ccccc1Cl)NCc1ccccc1 | 5%[12.7 µM] | -3% | nt | 11% | -12% | 26%
CCNC(=S)N/N=C(\C)c1ccc2ccccc2c1OC(F)F | 45µM* | ? | -13% | 6% | ? | ?
COc1ccc2c(c1)NC(C)(C)C=C2C | 40µM* | 63µM* | -29% | 43% | 40µM* | 45µM*
Cc1ccc(S(=O)(=O)NC(C(=O)Oc2ccc3c(C(F)(F)F)cc(=O)oc3c2)c2ccccc2)cc1 (stereo not drawn) | 7.1µM* | -9% | -8% | 0% | 3% | 39%
CC(C)CCN1C(=O)c2ccc(C(=O)OCC(=O)N(CC(C)C)C3CCS(=O)(=O)C3)cc2C1=O (stereo not drawn) | nt | -24% | -2% | 22% | nt | 14%
N#Cc1nc(Nc2cccc(C(F)(F)F)c2)nc(NC2CCCC2)n1 | nt | -24% | nt | nt | nt | nt
CCCS(=O)(=O)N1CCN(CC2CC=CCC2)CC1 (stereo not drawn) | 7.1µM* | 0.89µM* | -7% | -23% | 56µM* | -55%
CCOC(=O)c1c(NS(C)(=O)=O)sc2c1CCC(C)C2 (stereo not drawn) | 56µM* | -35% | ? | -15% | ? | 4%
CC1CCCN(S(=O)(=O)c2ccc(S(=O)(=O)NC(C)c3cccs3)cc2)C1 (stereo not drawn) | 40µM* | -19% | ? | 7% | 0% | -4%
CCn1c(C)nnc1SCC(=O)Nc1ccc(Cl)cc1 | nt | -10% | -10% | 8% | 9% | 24%
O=C(Nc1c(C(=O)Nc2ccccc2)cnn1-c1ccccc1)c1ccco1 | 8%[59 µM] | -14% | -6% | 7% | 9% | 12%
